Experimental data as given in PubChem BioAssay AID651710 (Broad Institute, 2012).
The whole screen tested about 360,000 compounds, of which about 1,600 (0.44%) were called active.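 How the source made its calls: active means every replicate showing at least 50% inhibition; inconclusive means mean inhibition at least 50% but not in every replicate; inactive means the rest.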 The entries come from a sample that favours actives as a whole.

These molecules were tested against DNA repair protein RAD52 homolog (Homo sapiens) (UniProt P43351) (assay: blockers of RAD52 strand annealing activity – biochemical, FRET, single point, set 2, primary screen (AID 651710)). Details: recombinant RAD52 DNA annealing, FRET fluorescence; at 18.7 µM; stronger effect = higher value.
Sequence of DNA repair protein RAD52 homolog (Homo sapiens) (P43351 whole entry, looked up): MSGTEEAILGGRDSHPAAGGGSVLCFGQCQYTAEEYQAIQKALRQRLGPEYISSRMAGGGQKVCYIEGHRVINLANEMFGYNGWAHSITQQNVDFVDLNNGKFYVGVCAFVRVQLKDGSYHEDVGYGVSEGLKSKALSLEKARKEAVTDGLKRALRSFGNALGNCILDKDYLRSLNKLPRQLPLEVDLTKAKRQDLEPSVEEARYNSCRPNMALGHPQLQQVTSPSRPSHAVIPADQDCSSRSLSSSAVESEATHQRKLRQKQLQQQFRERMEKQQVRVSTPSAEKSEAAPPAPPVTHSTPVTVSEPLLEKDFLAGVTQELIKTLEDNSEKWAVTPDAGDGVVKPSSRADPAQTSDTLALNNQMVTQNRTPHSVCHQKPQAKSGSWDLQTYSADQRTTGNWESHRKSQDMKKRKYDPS

inhibition, inactive:
C[C@@H]1CCCCO[C@H](CN(C)Cc2ccccc2)[C@H](C)CN([C@@H](C)CO)C(=O)c2cc(NS(=O)(=O)c3ccccc3)ccc2O1 7.51%
C[C@@H](NC(=O)C[C@H]1C[C@@H]2c3cc(NC(=O)c4ccc5c(c4)OCO5)ccc3O[C@@H]2[C@@H](CO)O1)c1ccccc1 8.57%
C[C@@H]1CN([C@H](C)CO)C(=O)Cc2cc(N(C)C)ccc2O[C@H]1CN(C)S(C)(=O)=O -4.07%
COc1ccc(CN(C)C[C@H]2OCCCC[C@H](C)Oc3ccc(NC(=O)c4ccccc4)cc3C(=O)N([C@@H](C)CO)C[C@@H]2C)cc1 28.1%
COCC(=O)N1CC(=O)N2[C@H](CO)[C@@H](c3ccc(-c4ccncc4)cc3)[C@H]2C1 -7.77%
Cc1ccc(-c2ccc3c(c2)O[C@H](CN(C)C(=O)Nc2ccc(C(F)(F)F)cc2)[C@@H](C)CN([C@H](C)CO)S3(=O)=O)cc1 -8.45%
CC(=O)N(C)C[C@H]1Oc2ncc(C#CC3(O)CCCC3)cc2C(=O)N([C@@H](C)CO)C[C@@H]1C 9.64%
O=C(Cc1ccccn1)N[C@@H]1CC[C@H](CCn2cc(-c3ccc(F)cc3)nn2)O[C@@H]1CO -0.234%
Cn1cnc(S(=O)(=O)N2CCCCN3[C@H](CO)[C@@H](c4ccc(-c5ccc(F)cc5)cc4)[C@@H]3C2)c1 -27.5%
CC(C)NC(=O)Nc1ccc2c(c1)CC(=O)N([C@H](C)CO)C[C@H](C)[C@@H](CN(C)C(=O)Nc1ccc(F)cc1)O2 16.5%
CC(C)NC(=O)N(C)C[C@H]1OCCCC[C@@H](C)Oc2ccc(NC(=O)C3CCCCC3)cc2C(=O)N([C@H](C)CO)C[C@H]1C -14%
COc1ccc(-c2ccc3c(c2)[C@@H]2[C@@H](CCN2C(=O)NC2CCCC2)[C@@H](CO)N3C)cc1 -19%
C[C@H](CO)N1C[C@H](C)[C@H](CN(C)C(=O)Nc2ccc3c(c2)OCO3)Oc2ccc(NC(=O)Nc3ccccc3)cc2CC1=O -4.77%
COc1ccc2c3c(n(C)c2c1)[C@H](CO)N(S(=O)(=O)c1ccc(C)cc1)CC31CCN(C(=O)c2ccccn2)CC1 21.8%
O=C(C1CCCCC1)N1CC2(C1)[C@H](c1ccccc1)[C@H](CO)N2CC1CCCC1 -23.5%
C[C@H](CO)N1C[C@H](C)[C@@H](CN(C)Cc2ccncc2)OCCCC[C@H](C)Oc2ccc(NS(=O)(=O)c3ccc(Cl)cc3)cc2C1=O -15.9%
CCCC#Cc1ccc([C@@H]2[C@@H](CO)N3C(=O)CN(C(=O)Nc4ccc(F)cc4)C[C@@H]23)cc1 6.28%
CS(=O)(=O)N1CC2(C1)[C@H](c1ccccc1)[C@H](CO)N2Cc1ccc(F)cc1 -16.8%
O=C(NCCN1CCOCC1)c1cccc(S(=O)(=O)Nc2ccc(F)cc2)c1 2.89%
COc1cccc(-c2ccc([C@@H]3[C@@H](CO)N4C(=O)CN(C(=O)C5CCCCC5)C[C@H]34)cc2)c1 -17.9%
CC=Cc1ccc2n(c1=O)C[C@@H]1[C@@H](CO)[C@H](C(=O)N(C)C)[C@H]2N1CCc1ccccc1 (mixture of isomers) -10.1%
O=C(c1cnccn1)N1CC(=O)N2[C@H](C1)[C@@H](c1ccc(C#CC3CCCCC3)cc1)[C@@H]2CO 13.7%
O=C(NCCN1CCOCC1)c1ccc2c(c1)N(Cc1cccc(Cl)c1)C(=O)c1ccccc1S2(=O)=O -15.4%
Cc1noc(C)c1S(=O)(=O)Nc1ccc2c(c1)CC(=O)N([C@@H](C)CO)C[C@H](C)[C@H](CN(C)C(=O)Nc1ccccc1)O2 -0.934%
COC(=O)Cc1nnn2c1[C@H](C)[C@@H](OC)c1cc(Br)ccc1-2 -4.62%
CO[C@@H]1CN(C)C(=O)c2cc(NS(=O)(=O)c3cn(C)cn3)ccc2OC[C@@H](C)N(CCC(F)(F)F)C[C@H]1C 7.94%
CC(=O)NCCn1c(SCC(=O)Nc2ccc(C)cc2)nc2ccccc2c1=O -11.4%
Cc1cc(C)n(-c2nnc(N3CCN(c4ccccc4)CC3)nn2)n1 -6.3%
CC(C)NC(=O)N1C[C@@H]2[C@H](c3ccccc31)[C@H](CO)N2C(=O)C1CCCC1 0.805%
C[C@@H]1CN([C@H](C)CO)C(=O)Cc2cc(NC(=O)CCCN(C)C)ccc2O[C@@H]1CN(C)Cc1ccc(Oc2ccccc2)cc1 54.4%
COc1ccc(-n2nnnc2SCC(=O)c2ccc(OC)c(OC)c2)cc1 -22.4%
COc1ccccc1-c1ccc2c(c1)O[C@@H](CN(C)CC1CCOCC1)[C@H](C)CN([C@@H](C)CO)S2(=O)=O 17%
COc1ccc2c3c(n(C)c2c1)[C@@H](CO)NCC31CCN(CC2CCCC2)CC1 37.5%
CCCC(=O)Nc1ccc2c(c1)C(=O)N(C)C[C@H](OC)[C@@H](C)CN[C@H](C)CO2 -5.47%
Cc1ccc2c(c1)C1CN(C)CCC1N2S(=O)(=O)c1cccc(F)c1 (stereo not given) -19.1%
C[C@H]1CN([C@@H](C)CO)C(=O)Cc2cc(NC(=O)Nc3ccc(F)cc3)ccc2O[C@@H]1CN(C)C(=O)NC1CCCCC1 -2.6%

inhibition, active:
CN1CCN(CCCNC(=O)c2ccc(/C=C3\Oc4ccccc4N(Cc4ccc(Cl)cc4)C3=O)cc2)CC1 94.8%
CCN(CC)CCNC(=O)c1ccc(NC(=O)c2cc(-c3ccncc3)nc3ccccc23)cc1 54.5%
CCN(CC)CCCNC(=O)c1cc2c(=O)[nH]c3ccc(C)cc3c2s1 54.3%
CC(=O)c1cccc(-c2cnc3c(NC=O)cc(-c4ccc(N5CCN(C)CC5)cc4)cn23)c1 73.8%
Cn1ccc(=Nc2ccc(NC(=O)c3ccc(N=c4ccn(C)c5ccc([N+](=O)[O-])cc45)cc3)cc2)cc1 94.9%
CCN(CC)CCN(C(=O)c1ccc2c(c1)CCCC2)c1nc2c(OC)cccc2s1 53.9%
C[C@@H]1CN([C@H](C)CO)C(=O)c2cc(NS(=O)(=O)c3ccc(Cl)cc3)ccc2O[C@@H](C)CCCCO[C@H]1CN(C)Cc1ccccc1 64.2%
COc1ccc2[nH]c3c(C)c4cc[n+](C)cc4c(C)c3c2c1 94.3%
N#Cc1ccc(-c2ccc([C@@H]3[C@H]4CNC[C@@H]3N4Cc3cc(F)ccc3F)cc2)cc1 69%
